Bioassay records as filed in PubChem BioAssay.
Rows were chosen to be rich in hits. Some 14% of all compounds tested hit in one or more screens of this group.
Pf growth 48h: P. falciparum growth inhibition at 48 hours (one generation); P. falciparum luciferase growth in erythrocytes, 48 h; Potency, µM (titrated, usually from 28.7 µM), inactives show at the top dose activity change, negative = inhibition, actives largely listed as inhibitors; actives 5.9% (n = 310,000); note: potency is the fitted concentration of half-maximal effect
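Luciferase-expressing P. falciparum in infected erythrocytes (2% hematocrit, 0.1% parasitemia final) in RPMI 1640/0.5% Albumax were exposed to compound for 48 hours at 37 C, 5% CO2; growth read as luminescence.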
Pf growth 96h: P. falciparum growth inhibition at 96 hour, primary screen for plastid delayed-death inhibitors; P. falciparum luciferase reporter growth, 96 h; Potency, µM (series often up to 28.7 µM), without a hit: at the highest dose activity change, negative = inhibition, actives largely listed as inhibitors; actives 6.9% (n = 320,000); AID 504834; note: potency is the fitted concentration of half-maximal effect
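Parasite growth measured via integrated firefly luciferase reporter in P. falciparum. Infected erythrocytes at 2% hematocrit, 0.05% parasitemia final were treated 96 hours at 37 C under 5% CO2, and luminescence was read.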
FBPA Giardia inh: inhibitors of Giardia lamblia fructose-1,6-bisphosphate aldolase; A8B2U2; purified Giardia FBPA; Potency, µM (doses to about 59.6 µM), for the others: at the top dose activity, negative = inhibition, usual class: inhibitors; actives 0.71% (n = 290,000); note: potency is the fitted concentration of half-maximal effect; nearly all actives have a fitted effect of over 55% in size
Target sequence (A8B2U2 whole entry, looked up): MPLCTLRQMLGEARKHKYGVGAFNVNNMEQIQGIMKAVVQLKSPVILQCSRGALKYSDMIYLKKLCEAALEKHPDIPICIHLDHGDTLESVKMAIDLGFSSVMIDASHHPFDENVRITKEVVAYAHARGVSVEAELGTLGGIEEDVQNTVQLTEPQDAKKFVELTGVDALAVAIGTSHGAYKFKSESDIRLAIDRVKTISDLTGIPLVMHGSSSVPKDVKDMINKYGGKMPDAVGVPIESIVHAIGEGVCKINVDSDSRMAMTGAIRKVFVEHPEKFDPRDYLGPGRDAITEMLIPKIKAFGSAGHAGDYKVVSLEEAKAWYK
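Giardia FBPA (40 nM reagent) was preincubated 10 min at RT with compound (up to 57.5 uM final), then substrate plus GAPDH/TPI/NAD/arsenate coupling system with diaphorase/resazurin was added; resorufin fluorescence (525/598 nm) was read after 20 min.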
Sm TGR inh: inhibitors of Schistosoma mansoni thioredoxin glutathione reductase. Q962Y6. Potency, µM (doses to about 114 µM), without a hit: at the top dose activity change, negative = inhibition, actives largely listed as inhibitors. actives 3% (n = 360,000). purified TGR, DTNB reduction, TNB absorbance 405 nm; note: potency is the fitted concentration of half-maximal effect; nearly all actives have a fitted effect of over 60% in size
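TGR 20 nM + NADPH 100 uM (dispensed conc.), cpd preinc 15 min RT; start with NADPH (500 uM addition) then DTNB (15 mM addition). Kinetic TNB absorbance, 405 nm filter. Four-parameter Hill fit across titration.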
HCMV antiviral: inhibitors of human cytomegalovirus. HFF cells, HCMV-luciferase reporter, 72 h; stronger effect = lower value. activity change, negative = inhibition, % at 57.5 µM. actives 4.5% (n = 410,000). AID 1259415; in the data active = activity change below about -60%; inconclusive = no clear call, values can overlap the other calls; inactive = above about -39%
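Screen run at 2 compound doses on HFFs infected with reporter HCMV, MOI 1 PFU/cell. Luciferase activity from cell lysates at 72 h post infection gave inhibition relative to buffer-only and Salinomycin wells.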
* hit, by the source's call; i = inactive; ? = inconclusive; nt = not tested or not shown; ! = repeats disagree; [ ] = another dose, or the depositor's remark. Unless noted, calls come from the whole dose curve; as a rule, active = well fitted curve in the direction sought with a large enough effect; inconclusive = small, poorly fitted or top-dose-only effect, or another doubt; inactive = no such curve, though single readings can be large; an effect the other way counts as inactive or inconclusive. % is set by controls: 0 for no effect and ±100 for the full control effect.

SMILES | Pf growth 48h | Pf growth 96h | FBPA Giardia inh | Sm TGR inh | HCMV antiviral
CCCCN1C(=O)C(CC(=O)NCC2CCCCC2)CC(C(=O)N2CCOCC2)=C1C (centres undefined) | nt | nt | nt | nt | 6
COc1ccc(CC(=O)Nc2nc3c(s2)CC(C(C)(C)C)CC3)cc1 (centres undefined) | nt | nt | nt | 2% | 29
CCOC(=O)C(C)Sc1nc(N2CCOCC2)c2c(c1C#N)CC(C)(C)OC2 (centres undefined) | nt | nt | nt | nt | -22
CCC/C=C/c1ccc(CN2C(CC(C)C)C(=O)N(Cc3cn(Cc4ccco4)nn3)CCS2(=O)=O)cc1 (centres undefined) | nt | nt | nt | nt | -7
COc1ccc(NCc2cccn2-c2nnc(N3CCOCC3)s2)cc1OC | nt | nt | nt | 32µM* | 8
CCOC(=O)/C=C/C(=O)Nc1ccc(-c2nnc3n2CCCCC3)cc1 | ? | 0.33µM* | 7% | -28% | 11
COc1ccccc1Nc1c2c(nc3ccc(NC(=O)c4cccc(F)c4)cc13)CCCC2 | nt | nt | nt | 1% | -107*
CCOc1ccc(Oc2ccc(Cl)cc2NC(=O)CCNC(C)=O)cc1 | -18% | ? | 1% | 1% | -66*
CCCCc1ccc(NC(=O)CSc2nc(=O)n(CCN(CC)CC)c3c2CCCC3)cc1 | 12µM* | 2.1µM* | nt | -3% | -23
O=C(COc1ccc(C(=O)c2ccccc2)cc1)NC1CCCCCC1 | ? | ? | 5% | 8% | ?
COc1cccc(CN2CCNC(=O)C2CC(=O)N(C)CCC2CCOCC2)c1OC (centres undefined) | -12% | -12% | nt | 25µM* | 21
O=C(Nc1ccc2nc3n(c(=O)c2c1)CCCC3)c1cccc(F)c1 | 0% | 115% | 6% | -4% | 1
CN1CC[C@H](CN2c3ccccc3Sc3ccccc32)C1 | 3.8µM* | 4.8µM* | nt | nt | nt
O=S(=O)(CCN1C=CC(C(F)(F)F)=NCC1)c1ccc(Cl)cc1Cl | -15% | 8% | 0% | 25µM* | -21
O=C(OC[C@@H]1O[C@@](O)(COC(=O)c2cccnc2)[C@H](OC(=O)c2cccnc2)[C@H]1OC(=O)c1cccnc1)c1cccnc1 | -20% | ? | 5% | nt | nt
COc1cc(-c2n[nH]c3ccnc(-c4cccc5ncccc45)c23)cc(OC)c1OC | nt | nt | nt | nt | 4
CC(CNC(=O)[C@@H](Cc1ccccc1)NC(=O)[C@H]1O[C@@H](n2cnc3c(=O)[nH]c(N)nc32)[C@H](O)[C@@H]1O)c1ccccc1 (some centres undefined) | nt | nt | nt | nt | -23
COC(=O)c1[nH]c2ccccc2c1NC(=O)CN1CCC(C(N)=O)(N2CCCCC2)CC1 | 13µM* | nt | 8% | -13% | -6
COc1ccccc1Nc1nc(N)nc(CN2CCCCCC2)n1 | ? | nt | -13% | 32µM* | 34
COC(=O)Cn1c(CN2CCc3ccccc3C2)nc2c1c(=O)n(C)c(=O)n2C | 7% | 19% | -17% | -5% | -66*
C/C(=N\Nc1cc(-c2ccccc2)nc(-c2ccc(Br)cc2)n1)c1cccc(N)c1 | nt | nt | nt | nt | 19
COC(=O)[C@@]1(Cc2ccc(OC)cc2)[C@H]2c3cc(C(=O)N(C)C)n(CCF)c3C[C@H]2CN1C(=O)c1ccccc1 | nt | nt | 1% | nt | nt
O=[N+]([O-])c1ccc2nc(/C=C/c3ccc(Cl)cc3)[nH]c2c1 | 8.3µM* | 8.3µM* | ? | -7% | -86*
CCOc1cccc2cc(C(=O)NCc3ccc(OC)cc3)c(=N)oc12 | ? | 10µM* | -1% | -1% | 15
COc1ccccc1CNC(=O)C/C(C)=N/NC(=O)Cc1ccc(OC)c(OC)c1 | -3% | -5% | 2% | -9% | -66*
SMILES | Pf growth 48h | Pf growth 96h | FBPA Giardia inh | Sm TGR inh | HCMV antiviral
CC1Cc2cccc3ccc(=O)n(c23)C1 (centres undefined) | nt | nt | nt | nt | 3
O=c1[nH]c(-c2ccccc2)cn1C1CCN(Cc2ccc(-c3nc4ccc(Br)cc4nc3-c3ccccc3)cc2)CC1 | nt | nt | nt | nt | -5
Cc1ccc(C(=O)Nc2ccc(C(=O)OCc3cc(=O)n4c5c(sc4n3)CCCC5)cc2)cc1 | nt | nt | nt | 7% | ?
COc1ccccc1NC(=O)c1oc2ccccc2c1NC(=O)c1c(F)cccc1F | nt | nt | nt | 1% | 3
O=C(NCCc1cccs1)Nc1ccc2nc([C@@H]3O[C@H](CO)[C@@H](O)[C@H]3O)[nH]c2c1 | nt | nt | nt | nt | 2
COc1ccc(C(=O)NCC(=O)Nc2ccc(-c3ccccc3)cc2)cc1 | 0% | 17% | -1% | 14% | 9
CCCCCCCC(=O)N/N=C/c1ccc([N+](=O)[O-])o1 | ? | ? | -12% | ? | ?
Cc1onc(-c2ccccc2)c1C(=O)Nc1ccc(Cl)c(S(=O)(=O)N2CCOCC2)c1 | ? | ? | nt | 1% | -103*
CSCSC1=C(C#N)C(c2ccc(Cl)cc2)C(C(C)=O)=C(C)N1 (centres undefined) | ? | ? | -9% | -21% | nt
O=C(Nc1ccc2oc(-c3cccnc3)nc2c1)c1ccc(-c2ccccc2OC(F)(F)F)o1 | nt | nt | nt | ? | -31
Cc1ccc(NC(=O)CC2C(=O)OCC3CCCCN32)cc1Cl (centres undefined) | 1% | 23% | -4% | -3% | 20
CCC(=O)Nc1ccc(N2CCN(Cc3ccccc3F)CC2)cc1 | ? | 9.3µM* | -1% | -5% | 98
COc1ccc(CNCCSc2nnnn2-c2ccccc2)c(OC)c1 | nt | nt | nt | -4% | -5
CCN(CC)CCOC(=O)c1ccc(N)cc1 | 16% | ? | ? | 5% | -21
Cc1cc(C)c(S(=O)(=O)N(CC(=O)O)CC(=O)O)c(C)c1 | 18% | nt | 13% | 7% | -25
CC(C)CCNC(=O)[C@H](CSCc1ccccc1)N1Cc2ccccc2C1=O | -5% | ? | 0% | -5% | -11
CCCCc1ccc(NC(=O)CSc2nc(=O)n(CCN3CCOCC3)c3c2CCC3)cc1 | -59% | ? | nt | -11% | -14
CCn1c2ccc(OC)cc2c2nc3ccccc3nc21 | ? | i | -1% | 1% | 55
Cc1cc(C)c(S(=O)(=O)N(C2=NCCS2)S(=O)(=O)c2c(C)cc(C)cc2C)c(C)c1 | 15µM* | ? | 8% | 0% | -8
COc1ccc(Br)cc1CN1CCC(N2CCCC2)CC1 | 9.3µM* | ? | ? | 1% | -10
CSc1cccc(N2CC(C(=O)N(Cc3nnc(-c4ccccc4Cl)o3)C3CC3)CC2=O)c1 (centres undefined) | ? | -28% | nt | 8% | -37
CCCCNC(=O)C1CCN(S(=O)(=O)c2c(C)noc2/C=C\c2ccc(OC)cc2)CC1 | nt | 10µM* | 4% | 8% | 8
COc1cc(-c2noc(C)c2/C=C/c2ccc(N)cc2)cc(OC)c1OC | ? | ? | 6% | -10% | -83*
OC1C2(Cc3ccccc3)CN3CCN(C2)CC1(Cc1ccccc1)C3 (centres undefined) | ? | 0.93µM* | nt | 13% | -18
CC1CCCCC1NC(=O)COC(=O)c1ccc2ncsc2c1 (centres undefined) | -3% | 51% | nt | -6% | -12
